Our source for the outcome and AC50 values is PubChem BioAssay (EPA / NIEHS).

The target of assay [1] is Paired box protein Pax-6 (Homo sapiens) (UniProt P26367). Briefly: ATG_Pax6_CIS: Attagene CIS-FACTORIAL HepG2 Assay for human Paired Box 6 (PAX6) (AID 2282956). As to conditions: HepG2 CIS-FACTORIAL PAX6 reporter transcription, RNA readout; actives raise or lower the signal. A digest of the protocol:
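Multiplexed cis-reporter HepG2 system; 24 h treatment; reporter mRNA read by RT-PCR/CE fluorescence; bidirectional fit vs DMSO.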

The nature of assay [2]: ATG_PXRE_CIS: Attagene CIS-FACTORIAL HepG2 Assay for human Pregnane X Receptor Element (PXRE) (AID 2282957). The settings on record: HepG2 Attagene CIS-FACTORIAL PXRE reporter, mRNA; actives raise or lower the signal. A digest of the protocol:
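Transfect HepG2 with MRTUs (cis promoter elements); dose chemical, incubate 24 h; isolate RNA, RT with oligo(dT), PCR, 6-FAM label, HpaI cut, CE. Gain/loss fit vs DMSO.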

Assay [3] is described as follows: ATG_Sox_CIS: Attagene CIS-FACTORIAL HepG2 Assay for human SRY-box transcription factor (SOX) (AID 2282960). As to conditions: HepG2 Attagene cis-factorial SOX reporter, mRNA; actives raise or lower the signal. A digest of the protocol:
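Transient MRTU transfection of HepG2; 24 h compound incubation; TriZol RNA, oligo(dT) RT, PCR, 6-FAM primer extension, HpaI cut, CE. Bidirectional fit, DMSO = baseline.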

The target of assay [4] is Transcription factor Sp1 (Homo sapiens) (UniProt P08047). Briefly: ATG_Sp1_CIS: Attagene CIS-FACTORIAL HepG2 Assay for human Specificity Protein 1 (Sp1) (AID 2282961). As to conditions: HepG2 Sp1 cis-reporter transcription, actives raise or lower the signal. Put shortly:
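Endogenous Sp1 activity was gauged in human liver HepG2 cells bearing transfected reporter units under a cis-regulating promoter. After 24 h dosing, reporter mRNA was quantified by RT-PCR with capillary electrophoresis, and activity fitted bidirectionally versus DMSO.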

Assay [5] can be described thus: ATG_SREBP_CIS: Attagene CIS-FACTORIAL HepG2 Assay for human Sterol Regulatory Element Binding (SREBP) (AID 2282962). The settings on record: HepG2 Attagene cis-factorial SREBP reporter, mRNA; actives raise or lower the signal. A digest of the protocol:
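mRNA induction of transfected cis-promoter reporters in HepG2 cells, 24 h post-dose. Detection: RT-PCR with 6-FAM-labelled products, HpaI digest, capillary electrophoresis. DMSO served as negative control and baseline.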

Assay [6] addresses Signal transducer and activator of transcription 3 (Homo sapiens) (UniProt P40763). Briefly: ATG_STAT3_CIS: Attagene CIS-FACTORIAL HepG2 Assay for human Signal Transducer and Activator of Transcription 3 (STAT3) (AID 2282963). The settings on record: HepG2, Attagene cis-factorial STAT3 reporter transcription; actives raise or lower the signal. A digest of the protocol: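 HepG2 cells transiently transfected with cis-element-driven multiple reporter transcription units; after 24 h chemical exposure, reporter mRNA measured by RT-PCR, 6-FAM primer-extension labelling, HpaI digestion and capillary electrophoresis. Bidirectional fitting versus DMSO baseline.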

Assay [7] is described as follows: ATG_TA_CIS: Attagene CIS-FACTORIAL HepG2 Assay for human TA Basal Promoter (AID 2282964). The settings on record: HepG2 Attagene CIS-factorial TA basal promoter reporter; actives raise or lower the signal. A digest of the protocol:
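Background-control readout: TA basal promoter reporter mRNA, fitted in both directions relative to DMSO. Measured by RT-PCR and capillary electrophoresis 24 hours after treating HepG2 human liver cells transiently carrying multiplexed cis-regulated reporter constructs.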

A short description of assay [8]: ATG_TCF_b_cat_CIS: Attagene CIS-FACTORIAL HepG2 Assay for human T-Cell-Factor with beta-catenin (TCF/b-cat) (AID 2282965). The settings on record: HepG2 TCF/beta-catenin cis-reporter transcription, actives raise or lower the signal. Put shortly:
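Using capillary electrophoresis as the read-out, labelled reporter cDNA fragments from transiently transfected HepG2 were sized and quantified. Exposure lasted 24 hours; activity in either direction was referenced to DMSO.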

Assay [9] can be described thus: ATG_TAL_CIS: Attagene CIS-FACTORIAL HepG2 Assay for human TAL Basal Promoter (AID 2282966).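 Further: background control endpoint measuring basal TAL promoter reporter mRNA not a specific factor.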 As to conditions: HepG2 Attagene cis-factorial TAL promoter reporter; actives raise or lower the signal. A digest of the protocol:
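Fluorescence of labelled reporter cDNA fragments, resolved by capillary electrophoresis, gave the readout. Human HepG2 liver cells carried transiently transfected cis-element reporter units and were treated for 24 hours; activity was fitted bidirectionally against DMSO.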

Assay [10] can be described thus: ATG_TGFb_CIS: Attagene CIS-FACTORIAL HepG2 Assay for human Transforming Growth Factor (TGF) (AID 2282967). As to conditions: HepG2 Attagene CIS TGFb reporter, mRNA transcription; actives raise or lower the signal. A digest of the protocol:
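Endogenous TGFB1-linked transcription factor activity read as reporter mRNA via RT-PCR and capillary electrophoresis, 24 h after dosing transiently transfected HepG2 cells. Gain or loss of signal fitted relative to DMSO.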

Assay [11] can be described thus: ATG_VDRE_CIS: Attagene CIS-FACTORIAL HepG2 Assay for human Vitamin D Receptor Element (VDRE) (AID 2282968). The settings on record: HepG2 VDRE cis-reporter transcription, actives raise or lower the signal. A digest of the protocol:
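HepG2 cells transiently transfected with cis-element reporter units, dosed 24 h; reporter mRNA measured by RT-PCR, 6-FAM labeling, HpaI digestion and capillary electrophoresis. Activity fitted bidirectionally against DMSO baseline.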

Assay [12] concerns the target Estrogen receptor (Homo sapiens) (UniProt P03372). Briefly: ATG_ERa_TRANS: Attagene TRANS-FACTORIAL HepG2 Assay for human Estrogen Receptor alpha (ERa) (AID 2282970; active means hit-call score of the fitted dose curve at least 0.9, where 1 is the maximum). The settings on record: HepG2 Attagene TRANS ERa GAL4 reporter, mRNA. Put shortly:
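Human liver HepG2, transient transfection of multiple GAL4-UAS reporter units; TRANS format (exogenous NR-Gal4 chimera). 24 h dosing. Readout: reporter mRNA, RT-PCR, 6-FAM primer extension, HpaI digest, capillary electrophoresis. Positive direction vs DMSO.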

For assay [13], the target named is X-box-binding protein 1 (Homo sapiens) (UniProt P17861). Briefly: ATG_Xbp1_CIS: Attagene CIS-FACTORIAL HepG2 Assay for human X-box Binding Protein 1 (XBP1) (AID 2282972). As to conditions: HepG2 XBP1 cis-element reporter, Attagene multiplex; actives raise or lower the signal. A digest of the protocol:
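Fluorescence-labelled cDNA fragments from reporter transcripts, separated by capillary electrophoresis, give the signal. Source: HepG2 cells transfected with promoter-driven reporter units, harvested 24 h post-dose. DMSO served as reference for bidirectional curve fitting.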

Assay [14] can be described thus: ATG_M_19_TRANS: Attagene TRANS-FACTORIAL HepG2 Assay for M19 Transcription Factor (Internal Marker) (AID 2282974; active means hit-call score of the fitted dose curve at least 0.9, where 1 is the maximum). The settings on record: HepG2 Attagene TRANS-FACTORIAL M19 internal marker reporter. A digest of the protocol:
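Cells: human HepG2, transiently transfected with multiplexed reporter transcription units. Exposure: 24 h. Detection: RT-PCR of reporter mRNA with capillary electrophoresis. Analysis: gain-of-signal vs DMSO.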

Assay [15] concerns the target Estrogen-related receptor gamma (Homo sapiens) (UniProt P62508). Briefly: ATG_ERRg_TRANS: Attagene TRANS-FACTORIAL HepG2 Assay for human Estrogen-Related Receptor gamma (ERRg) (AID 2282977; active means hit-call score of the fitted dose curve at least 0.9, where 1 is the maximum;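 further: hits increase reporter signal over DMSO so potencies reflect activators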). As to conditions: HepG2 Attagene TRANS reporter, ERRg transactivation. A digest of the protocol:
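Transient HepG2 transfectants, 24 h compound exposure, GAL4-UAS reporter mRNA by RT-PCR/6-FAM labelling/capillary electrophoresis; positive direction vs DMSO.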

Assay [16] addresses Nuclear receptor subfamily 1 group I member 3 (Homo sapiens) (UniProt Q14994). Briefly: ATG_CAR_TRANS: Attagene TRANS-FACTORIAL HepG2 Assay for human Constitutive Androstane Receptor (CAR) (AID 2282969; active means hit-call score of the fitted dose curve at least 0.9, where 1 is the maximum;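 further: activators raise reporter mRNA above DMSO so AC50 marks induction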). As to conditions: HepG2 Attagene TRANS-FACTORIAL CAR reporter. Put shortly: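 HepG2 cells transiently transfected with multiplexed GAL4-UAS reporter units expressing chimeric NR-Gal4 proteins; compound exposure 24 h. Reporter mRNA measured by RT-PCR, 6-FAM labelling, HpaI digestion and capillary electrophoresis; gain-of-signal fitted against DMSO baseline.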

The nature of assay [17]: ATG_RORE_CIS: Attagene CIS-FACTORIAL HepG2 Assay for human RAR-related Orphan Receptor Element (RORE) (AID 2282959). The settings on record: HepG2 Attagene cis-factorial RORE reporter, mRNA; actives raise or lower the signal. Put shortly: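 Cells were HepG2 carrying transfected cis-regulated reporter constructs, dosed for 24 hours. Total RNA was reverse-transcribed and reporter cDNA amplified, fluorescently labeled and sized by capillary electrophoresis. Activity was fitted bidirectionally relative to DMSO.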

The target of assay [18] is Steroid hormone receptor ERR1 (Homo sapiens) (UniProt P11474). Briefly: ATG_ERRa_TRANS: Attagene TRANS-FACTORIAL HepG2 Assay for human Estrogen-Related Receptor alpha (ERRa) (AID 2282971; active means hit-call score of the fitted dose curve at least 0.9, where 1 is the maximum). The settings on record: HepG2 Attagene TRANS reporter, ERRa transactivation. A digest of the protocol: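 Reporter transcript induction was quantified by RT-PCR and capillary electrophoresis of FAM-labelled, HpaI-cut products after 24 h treatment of HepG2 cells carrying transiently transfected GAL4-UAS reporter units and an exogenous ERRa-Gal4 fusion; activity scored as increase over DMSO.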

Assay [19] is described as follows: ATG_GAL4_TRANS: Attagene TRANS-FACTORIAL HepG2 Assay for GAL4 (Internal Marker) (AID 2282976; active means hit-call score of the fitted dose curve at least 0.9, where 1 is the maximum). The settings on record: HepG2 Attagene TRANS GAL4 internal marker reporter. Put shortly:
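First, HepG2 cells were transfected with reporter units under GAL4-UAS control. Next, they were treated with chemical for 24 h. Finally, RNA was reverse-transcribed, PCR-amplified, FAM-labelled and resolved by capillary electrophoresis, with induction scored against DMSO.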

Inconclusive results are not listed. Activity calls are given as the source filed them. How the source made its calls, unless noted: active means hit-call score of the fitted dose curve at least 0.9, where 1 is the maximum; inactive means score below 0.9.

Chain of X-box-binding protein 1 (Homo sapiens) (P17861 whole entry, looked up, the tested form may be a part): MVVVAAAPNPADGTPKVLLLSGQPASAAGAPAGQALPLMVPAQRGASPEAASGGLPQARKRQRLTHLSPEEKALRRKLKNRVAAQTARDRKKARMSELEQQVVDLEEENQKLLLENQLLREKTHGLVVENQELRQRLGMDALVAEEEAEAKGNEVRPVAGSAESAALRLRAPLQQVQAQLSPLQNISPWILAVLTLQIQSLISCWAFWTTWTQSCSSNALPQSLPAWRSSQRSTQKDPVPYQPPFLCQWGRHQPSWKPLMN
Chain of Paired box protein Pax-6 (Homo sapiens) (P26367 whole entry, looked up): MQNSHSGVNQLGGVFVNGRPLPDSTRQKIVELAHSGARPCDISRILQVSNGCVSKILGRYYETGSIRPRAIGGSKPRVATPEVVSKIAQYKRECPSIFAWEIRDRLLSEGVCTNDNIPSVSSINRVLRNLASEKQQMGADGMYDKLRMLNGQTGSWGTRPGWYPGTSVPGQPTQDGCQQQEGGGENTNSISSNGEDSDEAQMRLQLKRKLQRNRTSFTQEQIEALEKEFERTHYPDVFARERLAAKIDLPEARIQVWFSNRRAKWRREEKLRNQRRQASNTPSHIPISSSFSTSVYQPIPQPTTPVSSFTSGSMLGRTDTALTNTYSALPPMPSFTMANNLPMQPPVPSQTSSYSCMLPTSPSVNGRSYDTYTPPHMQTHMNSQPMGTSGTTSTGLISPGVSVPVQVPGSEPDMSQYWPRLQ
Chain of Transcription factor Sp1 (Homo sapiens) (P08047 whole entry, looked up): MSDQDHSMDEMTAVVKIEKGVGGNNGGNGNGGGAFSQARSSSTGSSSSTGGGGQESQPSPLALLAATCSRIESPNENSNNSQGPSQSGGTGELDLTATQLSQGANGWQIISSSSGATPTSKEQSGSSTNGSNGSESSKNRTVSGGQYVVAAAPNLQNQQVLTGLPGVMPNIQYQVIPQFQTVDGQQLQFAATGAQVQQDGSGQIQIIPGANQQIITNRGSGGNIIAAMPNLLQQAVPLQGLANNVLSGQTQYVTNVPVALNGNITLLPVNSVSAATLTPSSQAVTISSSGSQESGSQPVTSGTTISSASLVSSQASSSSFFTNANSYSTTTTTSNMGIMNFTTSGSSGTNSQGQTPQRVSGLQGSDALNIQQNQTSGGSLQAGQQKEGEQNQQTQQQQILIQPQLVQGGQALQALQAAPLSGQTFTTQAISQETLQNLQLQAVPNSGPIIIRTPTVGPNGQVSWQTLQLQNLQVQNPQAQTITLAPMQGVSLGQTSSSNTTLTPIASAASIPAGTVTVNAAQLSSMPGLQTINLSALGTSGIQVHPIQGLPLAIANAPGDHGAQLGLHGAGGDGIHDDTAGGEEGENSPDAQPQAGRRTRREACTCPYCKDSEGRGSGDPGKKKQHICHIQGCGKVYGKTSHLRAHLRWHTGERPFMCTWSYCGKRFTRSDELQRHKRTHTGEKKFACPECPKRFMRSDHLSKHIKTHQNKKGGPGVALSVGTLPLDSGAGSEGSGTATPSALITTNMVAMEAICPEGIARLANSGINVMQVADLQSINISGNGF
Chain of Signal transducer and activator of transcription 3 (Homo sapiens) (P40763 whole entry, looked up): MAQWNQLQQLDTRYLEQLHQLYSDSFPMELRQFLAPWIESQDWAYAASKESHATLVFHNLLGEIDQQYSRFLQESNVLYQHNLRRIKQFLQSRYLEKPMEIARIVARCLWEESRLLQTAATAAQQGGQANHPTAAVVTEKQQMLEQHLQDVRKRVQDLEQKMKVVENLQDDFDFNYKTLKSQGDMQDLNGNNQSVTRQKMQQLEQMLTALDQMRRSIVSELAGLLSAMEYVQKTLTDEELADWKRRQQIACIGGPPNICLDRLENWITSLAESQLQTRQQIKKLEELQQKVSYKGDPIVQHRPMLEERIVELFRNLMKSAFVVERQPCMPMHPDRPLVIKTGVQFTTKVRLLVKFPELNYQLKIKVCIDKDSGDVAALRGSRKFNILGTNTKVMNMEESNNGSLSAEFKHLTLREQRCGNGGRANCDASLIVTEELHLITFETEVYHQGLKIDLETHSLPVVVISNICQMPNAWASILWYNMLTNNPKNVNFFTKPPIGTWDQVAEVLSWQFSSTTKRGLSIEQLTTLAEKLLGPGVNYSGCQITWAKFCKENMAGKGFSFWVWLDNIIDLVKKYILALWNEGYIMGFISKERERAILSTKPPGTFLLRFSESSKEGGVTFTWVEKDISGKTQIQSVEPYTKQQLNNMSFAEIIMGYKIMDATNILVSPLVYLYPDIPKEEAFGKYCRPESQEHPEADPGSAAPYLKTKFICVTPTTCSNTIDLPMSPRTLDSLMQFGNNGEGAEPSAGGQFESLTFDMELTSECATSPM
Chain of Estrogen receptor (Homo sapiens) (P03372 whole entry, looked up, the tested form may be a part): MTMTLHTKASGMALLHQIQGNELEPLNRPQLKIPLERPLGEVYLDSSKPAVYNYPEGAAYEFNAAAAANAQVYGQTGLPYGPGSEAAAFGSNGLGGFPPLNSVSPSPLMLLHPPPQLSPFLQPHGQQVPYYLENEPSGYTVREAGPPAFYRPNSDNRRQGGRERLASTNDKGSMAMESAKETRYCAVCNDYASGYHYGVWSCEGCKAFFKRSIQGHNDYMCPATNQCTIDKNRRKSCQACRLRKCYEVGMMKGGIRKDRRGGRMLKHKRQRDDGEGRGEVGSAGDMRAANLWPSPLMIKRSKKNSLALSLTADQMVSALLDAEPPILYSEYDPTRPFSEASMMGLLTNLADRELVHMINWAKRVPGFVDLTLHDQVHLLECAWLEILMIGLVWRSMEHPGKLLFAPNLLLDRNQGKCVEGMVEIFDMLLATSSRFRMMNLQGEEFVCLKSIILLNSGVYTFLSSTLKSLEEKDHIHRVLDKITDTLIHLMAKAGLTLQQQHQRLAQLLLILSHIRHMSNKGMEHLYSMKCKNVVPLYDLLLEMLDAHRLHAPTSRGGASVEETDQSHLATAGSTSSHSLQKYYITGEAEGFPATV
Chain of Estrogen-related receptor gamma (Homo sapiens) (P62508 whole entry, looked up, the tested form may be a part): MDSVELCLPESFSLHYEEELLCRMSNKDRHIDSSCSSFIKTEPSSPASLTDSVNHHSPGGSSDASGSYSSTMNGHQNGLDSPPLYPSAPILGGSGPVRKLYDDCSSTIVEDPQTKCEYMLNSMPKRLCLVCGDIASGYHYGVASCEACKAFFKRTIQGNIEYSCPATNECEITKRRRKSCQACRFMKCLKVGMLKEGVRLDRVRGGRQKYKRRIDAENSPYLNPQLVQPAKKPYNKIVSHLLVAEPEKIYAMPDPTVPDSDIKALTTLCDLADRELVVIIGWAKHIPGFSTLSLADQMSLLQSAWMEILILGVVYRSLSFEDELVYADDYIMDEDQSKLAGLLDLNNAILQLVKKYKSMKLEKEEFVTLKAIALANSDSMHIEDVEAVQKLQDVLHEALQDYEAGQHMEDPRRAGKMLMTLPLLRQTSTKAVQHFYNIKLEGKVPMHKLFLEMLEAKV
Chain of Nuclear receptor subfamily 1 group I member 3 (Homo sapiens) (Q14994 whole entry, looked up, the tested form may be a part): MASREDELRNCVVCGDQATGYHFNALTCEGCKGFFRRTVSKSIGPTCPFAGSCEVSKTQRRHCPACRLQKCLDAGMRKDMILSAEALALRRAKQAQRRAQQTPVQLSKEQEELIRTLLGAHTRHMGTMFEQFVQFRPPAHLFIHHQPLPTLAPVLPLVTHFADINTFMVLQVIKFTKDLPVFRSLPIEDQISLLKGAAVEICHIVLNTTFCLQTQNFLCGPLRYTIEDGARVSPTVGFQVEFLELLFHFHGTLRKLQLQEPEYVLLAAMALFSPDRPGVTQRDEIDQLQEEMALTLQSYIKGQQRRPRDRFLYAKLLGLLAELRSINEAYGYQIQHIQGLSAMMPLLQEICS
Chain of Steroid hormone receptor ERR1 (Homo sapiens) (P11474 whole entry, looked up, the tested form may be a part): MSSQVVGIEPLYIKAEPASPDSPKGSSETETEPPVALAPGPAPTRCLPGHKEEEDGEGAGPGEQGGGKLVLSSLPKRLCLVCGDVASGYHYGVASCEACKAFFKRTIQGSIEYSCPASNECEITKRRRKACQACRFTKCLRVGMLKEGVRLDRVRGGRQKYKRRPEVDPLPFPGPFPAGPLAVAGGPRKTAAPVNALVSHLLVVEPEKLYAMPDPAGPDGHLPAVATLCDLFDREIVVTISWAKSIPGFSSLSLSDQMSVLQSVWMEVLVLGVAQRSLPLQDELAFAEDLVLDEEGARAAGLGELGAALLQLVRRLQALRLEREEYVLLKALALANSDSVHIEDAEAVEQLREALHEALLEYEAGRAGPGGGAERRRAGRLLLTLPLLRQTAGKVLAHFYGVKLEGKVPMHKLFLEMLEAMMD

Take `CCOC(=O)Cc1cccc2ccccc12`: the outcome in assay [1], in assay [3], in assay [4], in assay [5], in assay [6] and in assay [7] was inactive. Further, the compound was called inactive in assay [8], in assay [9], in [10], in assay [11], in assay [12] and in [13]. Also, the compound was classed as inactive in [14] and in assay [15]. Besides, the concentration at half-maximal activity (AC50) in [2] was 71.7 µM (active).
Turning to `NCCCN1CCN(CCCN)CC1`, the call in assay [1], in assay [3], in assay [4], in assay [5], in assay [7] and in assay [8] was inactive. For the same compound, the result in assay [9], in assay [10], in [11], in assay [16], in [12] and in assay [13] was inactive. Besides, the compound was called inactive in [14]. In [2], the AC50 is 53.7 µM (active).
For `CC1(C)[C@H]2CC[C@]1(C)C(=O)C2`, the compound was called inactive in assay [1], in [2], in assay [17], in assay [3], in [4] and in assay [5]. Moreover, the call in assay [6], in [8], in [9], in assay [10], in [11] and in assay [18] was inactive. The compound was classed as inactive in [13], in [19] and in assay [15].
With `CC(C)c1ccc2c(c1)CC[C@H]1[C@](C)(CN)CCC[C@]21C`, the concentration at half-maximal activity (AC50) in assay [1] was 6.4 µM (active); in assay [3] it was 6.13 µM (active); in assay [8] it was 5.65 µM (active); in assay [11], 5.66 µM (active); in assay [13] it was 5.24 µM (active). Besides, the call in [2], in [5], in [6], in [7], in [9] and in [10] was inactive. In addition, the compound was classed as inactive in [12].
For `CCOC(=O)[C@H](C)O`, the call in assay [1], in [17], in assay [3], in assay [4], in [5] and in assay [6] was inactive. Moreover, the call in assay [7], in assay [8], in assay [10], in assay [11], in assay [13] and in assay [14] was inactive. In addition, the compound was called inactive in assay [19]. The AC50 in [2] is 27.2 µM (active).

What is called AC50 is the concentration giving half of the maximal activity seen.
